# Laboratory results: PMC7862700, “An all-to-all approach to the identification of sequence-specific readers for epigenetic DNA modifications on cytosine”
# Tests used:
# Assay in all cases: DAPPL (digital affinity profiling via proximity ligation, sequencing); 10 mM Tris-HCl pH 7.5, 50 mM NaCl, 1 mM DTT, 4% glycerol, room temperature, 30 min; GST-TFs on glutathione beads, 16-mer random dsDNA library, 0.1% formaldehyde crosslink after washing; high values mean tight binding
# Details in all cases: protein: recombinant; tags: N-terminal GST; dsDNA, one strand shown
# FLI1 = biological target: T1, FLI1 (Homo sapiens, UniProt Q01543 1-452)
# T1 sequence: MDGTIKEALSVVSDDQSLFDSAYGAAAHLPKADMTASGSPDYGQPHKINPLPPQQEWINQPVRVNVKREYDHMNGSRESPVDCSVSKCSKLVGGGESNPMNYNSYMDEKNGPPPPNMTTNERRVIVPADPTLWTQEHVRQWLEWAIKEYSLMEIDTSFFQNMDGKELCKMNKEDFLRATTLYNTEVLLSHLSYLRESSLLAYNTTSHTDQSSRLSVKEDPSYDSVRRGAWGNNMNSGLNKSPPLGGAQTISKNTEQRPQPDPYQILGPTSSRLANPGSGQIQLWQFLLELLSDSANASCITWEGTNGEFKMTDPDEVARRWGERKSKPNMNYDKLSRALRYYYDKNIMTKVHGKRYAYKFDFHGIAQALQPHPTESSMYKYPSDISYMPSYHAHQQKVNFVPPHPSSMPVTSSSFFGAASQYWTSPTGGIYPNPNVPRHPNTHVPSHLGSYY
# How it was run: (§1)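 GST fusions of human transcription factors were expressed in yeast and captured with glutathione beads. Once given DNA barcodes and pooled alongside a tag-only sample, they were incubated for 30 min at room temperature with 200 nmole of a random double-stranded 16-mer DNA library in Tris/NaCl/DTT/glycerol buffer, then washed, crosslinked (0.1% formaldehyde), proximity-ligated, PCR-amplified and sequenced on an Illumina NextSeq500. The binding signal of each hexamer is its read frequency for a factor divided by its frequency for the tag-only sample.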
# GABPA = biological target: T2, GABPA (Homo sapiens, UniProt Q06546 1-454)
# T2 sequence: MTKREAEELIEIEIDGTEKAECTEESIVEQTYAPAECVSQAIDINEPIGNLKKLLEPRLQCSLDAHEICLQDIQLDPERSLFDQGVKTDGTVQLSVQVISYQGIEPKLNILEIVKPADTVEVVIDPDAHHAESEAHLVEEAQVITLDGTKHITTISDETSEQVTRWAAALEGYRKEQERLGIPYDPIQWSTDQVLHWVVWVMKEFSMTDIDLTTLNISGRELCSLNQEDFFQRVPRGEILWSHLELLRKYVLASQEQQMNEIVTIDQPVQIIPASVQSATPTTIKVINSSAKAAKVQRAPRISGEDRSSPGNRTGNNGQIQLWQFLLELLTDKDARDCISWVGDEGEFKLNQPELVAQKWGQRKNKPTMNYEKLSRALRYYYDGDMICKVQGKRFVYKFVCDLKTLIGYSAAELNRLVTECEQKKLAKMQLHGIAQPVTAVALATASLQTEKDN
# How it was run: as §1
# ERG = biological target: T3, ERG (Homo sapiens, UniProt P11308 1-479)
# T3 sequence: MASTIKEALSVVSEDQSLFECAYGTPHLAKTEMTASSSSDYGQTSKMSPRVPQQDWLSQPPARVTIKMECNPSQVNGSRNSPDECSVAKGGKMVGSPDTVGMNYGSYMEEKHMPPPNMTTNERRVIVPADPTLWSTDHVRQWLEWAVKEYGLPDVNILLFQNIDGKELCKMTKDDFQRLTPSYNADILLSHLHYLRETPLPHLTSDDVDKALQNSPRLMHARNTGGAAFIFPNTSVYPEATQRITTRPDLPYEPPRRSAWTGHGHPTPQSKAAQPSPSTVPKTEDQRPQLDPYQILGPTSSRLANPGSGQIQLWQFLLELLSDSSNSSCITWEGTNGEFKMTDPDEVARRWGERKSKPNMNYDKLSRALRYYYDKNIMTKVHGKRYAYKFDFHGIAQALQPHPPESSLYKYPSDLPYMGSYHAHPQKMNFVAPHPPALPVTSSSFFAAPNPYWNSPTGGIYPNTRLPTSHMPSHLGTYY
# How it was run: as §1
# EHF = biological target: T4, EHF (Homo sapiens, UniProt Q9NZC4 1-300)
# T4 sequence: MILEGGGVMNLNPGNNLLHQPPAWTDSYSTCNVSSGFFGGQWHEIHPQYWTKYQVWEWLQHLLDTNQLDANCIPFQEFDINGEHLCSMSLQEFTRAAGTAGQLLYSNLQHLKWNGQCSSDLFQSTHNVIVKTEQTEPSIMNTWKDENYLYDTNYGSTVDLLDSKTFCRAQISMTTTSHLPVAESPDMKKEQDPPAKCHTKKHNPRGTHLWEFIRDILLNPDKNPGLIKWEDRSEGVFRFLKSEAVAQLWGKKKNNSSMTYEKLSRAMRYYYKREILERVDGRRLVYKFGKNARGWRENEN
# How it was run: as §1
# SPI1 = SPI1 (Homo sapiens, UniProt P17947 1-270)
# How it was run: as §1
# ETV5 = ETV5 (Homo sapiens, UniProt P41161 1-510)
# How it was run: as §1
# SPIC = biological target: T5, SPIC (Homo sapiens, UniProt Q8N5J4 1-248)
# T5 sequence: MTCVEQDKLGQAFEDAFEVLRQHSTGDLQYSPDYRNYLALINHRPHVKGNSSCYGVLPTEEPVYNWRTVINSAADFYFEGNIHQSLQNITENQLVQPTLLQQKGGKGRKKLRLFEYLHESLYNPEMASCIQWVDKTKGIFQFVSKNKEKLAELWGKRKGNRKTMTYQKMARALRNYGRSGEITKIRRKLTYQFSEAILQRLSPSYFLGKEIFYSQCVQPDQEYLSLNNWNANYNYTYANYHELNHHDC
# How it was run: as §1
# ERF = biological target: T6, ERF (Homo sapiens, UniProt P50548 1-548)
# T6 sequence: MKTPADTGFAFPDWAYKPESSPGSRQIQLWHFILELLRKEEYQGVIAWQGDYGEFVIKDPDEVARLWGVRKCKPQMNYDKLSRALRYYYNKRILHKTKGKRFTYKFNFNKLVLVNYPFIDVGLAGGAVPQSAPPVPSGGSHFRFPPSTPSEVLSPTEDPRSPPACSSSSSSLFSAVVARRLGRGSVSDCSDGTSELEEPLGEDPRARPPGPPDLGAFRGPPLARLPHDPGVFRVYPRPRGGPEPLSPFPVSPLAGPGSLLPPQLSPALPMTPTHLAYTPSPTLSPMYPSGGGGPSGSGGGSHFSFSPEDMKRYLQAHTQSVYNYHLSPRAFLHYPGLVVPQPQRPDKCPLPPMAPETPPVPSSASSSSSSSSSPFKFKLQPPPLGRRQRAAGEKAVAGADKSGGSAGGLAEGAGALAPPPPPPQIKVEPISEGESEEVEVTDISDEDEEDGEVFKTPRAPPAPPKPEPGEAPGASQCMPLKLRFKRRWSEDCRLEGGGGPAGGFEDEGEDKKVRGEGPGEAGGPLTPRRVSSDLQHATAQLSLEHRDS
# How it was run: as §1
# ETV3L = biological target: T7, ETV3L (Homo sapiens, UniProt Q6ZN32 1-361)
# T7 sequence: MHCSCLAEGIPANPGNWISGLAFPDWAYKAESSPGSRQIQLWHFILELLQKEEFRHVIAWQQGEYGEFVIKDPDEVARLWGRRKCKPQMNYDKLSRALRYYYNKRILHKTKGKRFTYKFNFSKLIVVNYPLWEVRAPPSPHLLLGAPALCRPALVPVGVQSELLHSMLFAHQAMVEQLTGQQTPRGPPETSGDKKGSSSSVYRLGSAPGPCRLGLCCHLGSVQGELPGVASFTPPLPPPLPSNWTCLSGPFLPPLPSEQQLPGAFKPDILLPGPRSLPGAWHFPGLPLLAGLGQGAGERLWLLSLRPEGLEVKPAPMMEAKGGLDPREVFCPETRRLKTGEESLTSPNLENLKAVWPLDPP
# How it was run: as §1
# ETS2 = biological target: T8, ETS2 (Homo sapiens, UniProt P15036 1-469)
# T8 sequence: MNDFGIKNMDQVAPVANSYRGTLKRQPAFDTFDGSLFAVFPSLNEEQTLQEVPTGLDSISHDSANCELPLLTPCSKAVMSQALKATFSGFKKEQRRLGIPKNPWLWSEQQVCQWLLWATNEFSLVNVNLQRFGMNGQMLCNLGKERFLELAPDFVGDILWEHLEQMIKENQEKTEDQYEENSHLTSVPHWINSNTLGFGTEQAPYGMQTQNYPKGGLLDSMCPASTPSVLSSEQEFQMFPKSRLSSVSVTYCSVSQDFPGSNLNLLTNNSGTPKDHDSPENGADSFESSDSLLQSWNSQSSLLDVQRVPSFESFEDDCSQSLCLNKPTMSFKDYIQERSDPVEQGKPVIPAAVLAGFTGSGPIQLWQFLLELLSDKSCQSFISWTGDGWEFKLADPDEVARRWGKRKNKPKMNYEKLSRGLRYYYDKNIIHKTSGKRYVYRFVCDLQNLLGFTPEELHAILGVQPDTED
# How it was run: as §1
# ELF5 = biological target: T9, ELF5 (Homo sapiens, UniProt Q9UKW6-2 1-255)
# T9 sequence: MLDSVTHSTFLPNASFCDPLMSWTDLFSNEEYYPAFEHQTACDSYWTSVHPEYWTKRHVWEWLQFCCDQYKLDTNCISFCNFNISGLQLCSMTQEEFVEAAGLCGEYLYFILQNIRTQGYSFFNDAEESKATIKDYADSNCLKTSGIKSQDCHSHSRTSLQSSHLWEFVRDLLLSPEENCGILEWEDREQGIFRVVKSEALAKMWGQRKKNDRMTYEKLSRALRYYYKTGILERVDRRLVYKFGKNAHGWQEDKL
# How it was run: as §1
# ETV6 = ETV6 (Homo sapiens, UniProt P41212 1-452)
# How it was run: as §1
# Sequence of ETV5 (P41161 whole entry): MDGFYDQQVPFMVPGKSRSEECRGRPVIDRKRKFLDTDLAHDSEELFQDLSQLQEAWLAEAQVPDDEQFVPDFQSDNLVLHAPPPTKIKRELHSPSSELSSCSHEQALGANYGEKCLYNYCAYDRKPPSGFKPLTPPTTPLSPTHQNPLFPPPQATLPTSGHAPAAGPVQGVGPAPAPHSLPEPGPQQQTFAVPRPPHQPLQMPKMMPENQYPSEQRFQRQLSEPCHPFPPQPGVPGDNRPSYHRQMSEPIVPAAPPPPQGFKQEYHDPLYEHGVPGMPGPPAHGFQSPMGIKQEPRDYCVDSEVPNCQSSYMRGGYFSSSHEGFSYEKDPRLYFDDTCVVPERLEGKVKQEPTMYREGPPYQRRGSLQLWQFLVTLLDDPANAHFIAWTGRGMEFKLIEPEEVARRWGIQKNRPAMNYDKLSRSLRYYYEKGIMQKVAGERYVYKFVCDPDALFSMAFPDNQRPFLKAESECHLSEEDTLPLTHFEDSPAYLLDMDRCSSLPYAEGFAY
# Sequence of ETV6 (P41212 whole entry): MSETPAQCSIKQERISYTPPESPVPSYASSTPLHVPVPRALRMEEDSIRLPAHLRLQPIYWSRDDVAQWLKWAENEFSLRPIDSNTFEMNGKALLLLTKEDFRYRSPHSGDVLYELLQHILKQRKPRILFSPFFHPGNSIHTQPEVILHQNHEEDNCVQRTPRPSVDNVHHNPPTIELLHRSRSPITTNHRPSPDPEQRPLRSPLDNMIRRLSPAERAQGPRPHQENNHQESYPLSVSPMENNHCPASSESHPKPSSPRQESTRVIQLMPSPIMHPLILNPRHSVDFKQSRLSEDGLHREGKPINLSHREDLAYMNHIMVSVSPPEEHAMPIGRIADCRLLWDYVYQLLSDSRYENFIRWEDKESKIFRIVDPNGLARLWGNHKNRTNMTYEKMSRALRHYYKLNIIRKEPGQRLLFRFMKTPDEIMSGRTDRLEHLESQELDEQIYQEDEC
sequence,measurement,setting,value
GTAGTT,binding signal,FLI1,"1.1 fold enrichment (6-mer frequency, TF over GST control)"
same,binding signal,GABPA,"1.05 fold enrichment (6-mer frequency, TF over GST control)"
same,binding signal,ERG,"1.01 fold enrichment (6-mer frequency, TF over GST control)"
same,binding signal,EHF,"1.07 fold enrichment (6-mer frequency, TF over GST control)"
same,binding signal,SPI1,"1.01 fold enrichment (6-mer frequency, TF over GST control)"
same,binding signal,ETV5,"1.04 fold enrichment (6-mer frequency, TF over GST control)"
same,binding signal,SPIC,"1.05 fold enrichment (6-mer frequency, TF over GST control)"
same,binding signal,ERF,"1.07 fold enrichment (6-mer frequency, TF over GST control)"
same,binding signal,ETV3L,"1.01 fold enrichment (6-mer frequency, TF over GST control)"
same,binding signal,ETS2,"1.02 fold enrichment (6-mer frequency, TF over GST control)"
same,binding signal,ELF5,"1.07 fold enrichment (6-mer frequency, TF over GST control)"
same,binding signal,ETV6,"1.08 fold enrichment (6-mer frequency, TF over GST control)"
